Most compounds without a hit are left out; they make up all but 3.7% or so of the library.
p53 reactivator: qHTS assay for re-activators of p53 using a Luc reporter | Potency, µM (series often up to 92.2 µM), for inactives: at the highest dose activity change, positive = activation, hits mostly activators | H1299 p53-A138V BP100-luciferase reporter, luminescence, 24 h | 320,000 compounds, 0.063% hits; note: potency is the fitted concentration of half-maximal effect; % of control where 0% means no effect; nearly all actives have a fitted effect of over 45% in size
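p53-null H1299 cells stably carrying temperature-sensitive p53-A138V and a BP100-luciferase reporter were pinned with compounds (4-point, 1:5 series) and held 24 hrs at 37 deg C. Luminescence was read 10 min after detection reagent.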
ClpP mod: qHTS Assay for Activators of ClpP; purified B. subtilis ClpP, FRET peptide cleavage, 20 min; Potency, µM (series often up to 57.5 µM), for the others: top-dose activity change, negative = active; 340,000 compounds, 1.9% hits; AID 651965, 2013; active = well fitted falling curve with a large enough effect; inconclusive = small, poorly fitted or top-dose-only effect; inactive = no such curve, though single readings can be large or run the other way; note: potency is the fitted concentration of half-maximal effect; the source files actives as falling curves though it sought activators and does not explain the sign; nearly all actives have a fitted effect of over 65% in size
Target sequence (P80244 whole entry, looked up): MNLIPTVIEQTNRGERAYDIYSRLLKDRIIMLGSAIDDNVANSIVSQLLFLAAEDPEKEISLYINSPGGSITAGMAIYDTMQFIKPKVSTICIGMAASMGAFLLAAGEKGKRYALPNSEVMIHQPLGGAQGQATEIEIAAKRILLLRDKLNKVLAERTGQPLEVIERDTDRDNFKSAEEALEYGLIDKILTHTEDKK
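Purified B. subtilis ClpP, 10 microg/mL final in Tris/HCl pH8 with KCl, BSA, glycerol and Tween-20, cleaved an Abz/nitrotyrosine-quenched decapeptide. Fluorescence (ex 320, em 430) was read at 0 and 20 min at room temperature. Delta was normalized to 5.8 microM ADEP and DMSO/no-enzyme controls.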
A549 tox: Nrf2 qHTS screen for inhibitors: counterscreen for cytotoxicity; A549 ARE-Fluc cells, CellTiter-Fluor viability, 18-24 h; Potency, µM (doses to about 46 µM), without a hit: at the top dose activity change, negative = cytotoxicity, actives largely listed as inhibitors; 390,000 compounds, 0.16% hits; AID 504648, 2011; note: potency is the fitted concentration of half-maximal effect; % is set by controls: 0 for no effect and ±100 for the full control effect
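A549 ARE_Fluc cells in 5% FBS OPTI-MEM were exposed to compounds in concentration-response for 18-24 h at 37 deg C. Viability was read by CellTiter-Fluor fluorescence (Ex 405/Em 525) after 30 min, before the luciferase read.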
Nrf2 block: Nrf2 qHTS screen for inhibitors | A549 ARE-Fluc reporter, luciferase luminescence, 18-24 h | Potency, µM (titrated, usually from 46 µM), for the others: at the highest dose activity change, negative = inhibition, usual class: inhibitors | 360,000 compounds, 2.1% hits; note: potency is the fitted concentration of half-maximal effect; % is set by controls: 0 for no effect and ±100 for the full control effect; nearly all actives have a fitted effect of over 60% in size
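A549 ARE_Fluc cells, 5000/well, 5% FBS OPTI-MEM; compounds in dose-response, 18-24 h at 37 °C/5% CO2; CellTiter-Fluor viability read (Ex 405/Em 525), then BugLite luciferase luminescence = Nrf2 activity.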
miR-21 reporter: qHTS Assay for Modulators of miRNAs and/orActivators of miR-21; Potency, µM (titrated, usually from 38.3 µM), inactives show at the highest dose activity change, positive = activation, actives largely listed as activators; AID 2288, 2010; HeLa miR-21 FLuc reporter, luciferase, 48 h; 340,000 tested, under 10 active;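 note: % of control where 0% means no effect; miR-21 action dims this reporter so a rising signal means less miR-21 action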
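Compounds were titrated across several concentrations (up to approximately 40 uM) and incubated 48 hours with HeLa miR-21-FLuc reporter cells (miR-21 target sequence downstream of FLuc, endogenous miR-21). Readout was firefly luciferase luminescence after lytic detection reagent.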
Nrf2 ARE act: qHTS of Nrf2 Activators; Potency, µM (titrated, usually from 46.1 µM), for the others: at the highest dose activation, actives largely listed as activators; 410,000 compounds, 0.31% hits; AREc32 ARE-luciferase reporter (MCF7-derived line), luminescence, 24 h; note: potency is the fitted concentration of half-maximal effect; % of control where 0% means no effect; nearly all actives have a fitted effect of over 65% in size
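Each well held 1000 AREc32 cells, which were incubated with compound for 24 hr at 37 deg C after overnight attachment, and ARE reporter activity was quantified by firefly luciferase luminescence.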
ClpP validation: qHTS Assay for Activators of ClpP: Hit Validation of Inhibitors. shares compounds with ClpP mod. purified B. subtilis ClpP, FRET-FV substrate cleavage, 20 min. Potency, µM (series often up to 57.5 µM), without a hit: at the highest dose activity change, negative = inhibition, hits mostly inhibitors. 470 compounds, 40% hits; note: potency is the fitted concentration of half-maximal effect; % is set by controls: 0 for no effect and ±100 for the full control effect; nearly all actives have a fitted effect of over 70% in size
Numbers without * were called inactive; ? = inconclusive; nt = no result shown; [ ] = dose if it differs, or a comment. Unless noted, calls come from the whole dose curve; as a rule, active = well fitted curve in the direction sought with a large enough effect; inconclusive = small, poorly fitted or top-dose-only effect, or another doubt; inactive = no such curve, though single readings can be large; an effect the other way counts as inactive or inconclusive.

SMILES	p53 reactivator	ClpP mod	A549 tox	Nrf2 block	miR-21 reporter	Nrf2 ARE act	ClpP validation
COc1ccccc1C1CC(c2ccco2)=NN1c1ccccc1 (stereo not given)	8%	3.5µM*	11%	0%	1%	1%	27µM*
CCOc1ccccc1CNC(=O)c1cc2c(=O)n(Cc3cccnc3)ccc2nc1C	nt	6.3µM*	3%	-23%	-7%	4%	-2%
COc1ccc2oc(=O)c(C(=O)Oc3ccc(NC(C)=O)cc3)cc2c1	9%	82%	3%	-4%	-8%	0%	5%
O=C(NCc1ccc2c(c1)OCO2)C(=O)NCC1OCCN1S(=O)(=O)c1ccc(Br)cc1 (stereo not given)	0%	0%	-1%	?	18%	1%	nt
COc1ccc(-c2c(C)nn3c(N4CCN(Cc5ccccc5)CC4)cc(C)nc23)cc1OC	-13%	1%	-3%	4%	1%	0%	nt
O=C(NCCc1ccccc1)c1c(O)c2ccccc2[nH]c1=O	13%	nt	0%	9%	0%	0%[9.22 µM]	nt
Nc1ncnc2oc(-c3ccco3)c(-c3ccco3)c12	2%	8.9µM*	-20%	15µM*	-22%	17%	22µM*
CCN1CCN(c2oc(COc3ccc(Cl)cc3)nc2C#N)CC1	-3%	0%	?	0%	-5%	0%	nt
NC(=O)c1ccccc1NC(=O)c1ccc(-c2ccc(Br)cc2)o1	nt	187%	-1%	?	-78%	6%	17µM*
O=c1c(-c2cc3ccccc3[nH]2)nc2ccccc2n1C(CCc1ccccc1)c1nc2ccccc2[nH]1 (stereo not given)	nt	32%	nt	nt	nt	nt	7%
CCOc1ccc2nc(-c3ccccc3)[nH]c2c1	13%	7.1µM*	-15%	31%	14%	0%	6.9µM*
Cc1cccc(NC(=O)COC(=O)c2ccc(S(=O)(=O)N3CCCC3)cc2)c1	2%	2%	-3%	11%	nt	0%	nt
COc1cc2ccccc2cc1C(=O)NCC(c1cccs1)N(C)C (stereo not given)	-2%	3.2µM*	14%	?	-14%	4%	?
Cc1cc(C)cc(OCC(=O)Nc2ccc(-c3nc4ccccc4o3)cc2)c1	nt	4%	-8%	?	-12%	0%	nt
CC1CCN(S(=O)(=O)c2ccc(NC(=O)c3cccs3)cc2)CC1	1%	127%	-12%	?	9%	5%	-1%
CCC(=O)N1c2ccccc2CC1C(=O)NCc1ccc(CC)cc1 (stereo not given)	nt	-1%	12%	nt	-7%	-1%	nt
O=C(Nc1cccc(NC(=O)c2ccc(-c3ccc(Br)cc3)o2)c1)c1ccccc1	0%	521%	-14%	5%	-3%	1%	22µM*
COc1ccc(-n2c(=S)[nH]c3cc(C(=O)Nc4cc(C(N)=O)ccc4OC)ccc3c2=O)c(OC)c1	6%	0%	-2%	-11%	8%	0%	nt
CN(CCc1ccccc1)C(=O)c1ccc(NC(=O)Cc2cccc(NC(=O)C3CCN(C(=O)CCc4ccccc4)CC3)c2)cc1	nt	-3%	4%	-28%	nt	4%	nt
COc1ccc(-c2csc(Nc3ncccc3C)n2)cc1OC	?	2%	-9%	-16%	-48%	8%	nt
CCCCNc1c2c(nc3c(-c4ccccc4)c(C)nn13)CCC2	0%	742%	-7%	?	2%	0%	nt
CN(C)c1ccc2c(=O)c3ccccc3oc2n1	nt	5%	nt	nt	nt	14%	nt
Cc1ccccc1N(CC(=O)Nc1ccc(S(=O)(=O)N2CCOCC2)cc1)S(C)(=O)=O	0%	45%	3%	5%	1%	0%	1%
CCOC(=O)C1CCCCN1C(=O)c1oc2c(Cl)cc(C)cc2c1C (stereo not given)	2%	53%	-9%	6%	-19%	4%	-1%
COc1ccc(N(Cc2cc(=O)[nH]c3ccccc23)C(=O)CCl)cc1	-15%	nt	-8%	?	?	6%	nt
SMILES	p53 reactivator	ClpP mod	A549 tox	Nrf2 block	miR-21 reporter	Nrf2 ARE act	ClpP validation
Cc1ccc(NC(=O)c2oc3ccccc3c2NC(=O)Cc2ccccc2)cc1	nt	145%	6%	-8%	-1%	0%	?
CNC(=O)c1ccsc1NC(=O)c1sc2ccccc2c1Cl	11%	58%	-4%	?	-51%	25%	?
O=C(Nc1ccc2nc(SCC(=O)N3CCc4ccccc43)sc2c1)c1ccc(F)cc1	nt	416%	?	?	-10%	1%	24µM*
O=C(NCCc1ccccc1)c1ccc(Nc2nc3ccccc3n3nnnc23)cc1	nt	294%	2%	?	-2%	3%	?
O=C(Nc1ccccc1)c1ccc(Br)c(S(=O)(=O)N2CCCCC2)c1	nt	-5%	-1%	nt	6%	0%	nt
CCC(=O)N1c2ccc(S(=O)(=O)CCC(=O)Nc3ccc(Br)c(C)c3)cc2CC1C (stereo not given)	nt	0%	-6%	?	16%	11%	nt
COc1ccc2c(c1)c1ncn(CCc3ccccc3)c(=O)c1n2C	-8%	4.5µM*	-17%	-5%	-4%	5%	12µM*
Cc1ccc(S(=O)(=O)c2cnc(SCC(=O)Nc3ccccc3C(F)(F)F)[nH]c2=O)cc1C	nt	-1%	-4%	7%	-1%	-1%	nt
CCCn1c(CN2CCN(c3ccc(OC)cc3)CC2)nc2c1c(=O)[nH]c(=O)n2C	nt	-20%	-3%	14%	-5%	-2%	nt
CCOc1ccc(Nc2nn(-c3ccc(OC(F)(F)F)cc3)nc2C(C)=O)cc1	nt	3%	1%	11%	7%	3%	nt
CCCCC(=O)NC1(C(F)(F)F)C(=O)Nc2c1c(=O)[nH]c(=O)n2-c1ccc(F)cc1 (stereo not given)	nt	-3%	-2%	nt	-2%	0%	nt
CC1=C(C(=O)Nc2ccccc2)C(c2ccc(C)cc2)N=C(Nc2nc3ccccc3o2)N1 (stereo not given)	-24%	5µM*	-14%[1.84 µM]	?	-1%	7%	24µM*

Assay outcomes deposited in PubChem by National Center for Advancing Translational Sciences (NCATS).
